In PubChem BioAssay AID777 (Sanford-Burnham Center for Chemical Genomics, 2007) one finds inhibition data, which are given here for 97 molecules.

For orientation: inhibition means the change of the read-out against control, counted positive when it falls.

Out of some 96,000 compounds screened, about 19,000 (20%) were called active. A selection follows. Values without a mark were called inactive.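 Rule for the calls: active = blocking of liver enzyme CYP2C9 beyond about 50% at 5 µM (limit read from the data); inactive = the rest.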

The target in the experiment is Cytochrome P450 2C9 (Homo sapiens) (UniProt P11712). Nature of the experiment: blockers of cytochrome P450 2C9 activity – biochemical, luminescence, ADME assay, primary screen (AID 777). The note with it: CYP2C9 Supersomes, luciferin-H conversion, at 5 µM, active compounds read high.
Cytochrome P450 2C9 (Homo sapiens), sequence (P11712 whole entry, looked up): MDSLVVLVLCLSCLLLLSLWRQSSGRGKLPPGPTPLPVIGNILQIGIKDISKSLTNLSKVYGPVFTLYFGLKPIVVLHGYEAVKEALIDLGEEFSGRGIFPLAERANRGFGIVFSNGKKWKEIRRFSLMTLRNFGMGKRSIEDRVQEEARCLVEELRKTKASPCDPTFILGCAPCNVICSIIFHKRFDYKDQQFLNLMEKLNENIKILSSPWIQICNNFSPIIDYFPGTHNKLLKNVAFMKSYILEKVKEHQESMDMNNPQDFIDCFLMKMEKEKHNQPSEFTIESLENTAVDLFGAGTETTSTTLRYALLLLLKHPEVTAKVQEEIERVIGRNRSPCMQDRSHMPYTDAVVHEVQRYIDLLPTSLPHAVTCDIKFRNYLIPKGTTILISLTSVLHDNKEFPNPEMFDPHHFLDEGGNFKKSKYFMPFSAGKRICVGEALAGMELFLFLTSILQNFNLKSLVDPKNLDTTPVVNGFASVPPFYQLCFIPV
For the molecule `CN1/C(=C\C(=O)c2oc3ccccc3c2N)C(C)(C)c2ccccc21`, the inhibition is 47.6%. The figure for `CCOC(=O)CSc1nnc(-c2ccco2)n1C` is -20.3%; for `Clc1ccc(-c2cc(COc3ccccc3)no2)cc1Cl` it is -0.8%; for `C=C(C)C(=O)Nc1cccc(C(C)=O)c1` it is 1.4%. With `C=CCOc1ccc(Cl)cc1CNCCCN1CCOCC1` the figure was 9.4%; with `CCOc1ccc(NC(=O)CSc2nc3c(c(=O)n2-c2ccccc2OC)SCC3)cc1`, 40.8%. With `CCCc1nc2ccccc2c(=O)n1/N=C/c1ccc(O)c(O)c1` the figure was 85.3% (active). As for `CCn1ncc(Br)c1C(=O)Nc1cc(C)ccc1F`, the inhibition is -6.9%. With `Cc1cccc(NC(=O)C(C)N2C(=O)C3C4CC(C(Br)C4Br)C3C2=O)c1` (configuration not stated), the inhibition is 51.6% (active). Consider `N#Cc1c(C(F)(F)F)cc(-c2ccccc2)nc1SCC(=O)N1CCOCC1`, for which the inhibition is -15.6%. With `O=C(Nc1ccc(-n2ccnc2P(=O)(O)c2ccccc2)cc1)c1ccccc1Br` the figure was 95.5% (active).

For `CC(=O)OC(C(=O)NCCc1ccccc1)c1cccnc1` (configuration not stated), the inhibition was -7.6%.

Turning to `CC(C)C(=O)OCC(=O)Nc1ccc2c(c1)CCC2`, the inhibition was -0.6%.

As for `COc1ccc2c3c(c(=O)oc2c1OCC(=O)C(C)(C)C)CCCC3`, the inhibition is 25.4%. As to `Cc1cc(O)ccc1-c1cnc2ccccc2n1`, the inhibition was -7.4%. Regarding `N#CCSc1nc2c(c(=O)n1Cc1ccccc1)C1(CCCC1)Cc1ccccc1-2`, the inhibition was 36.9%. For the molecule `Cc1c(C(=O)NCc2ccccc2)cnn1-c1ccccc1`, the inhibition is -4%. The figure for `O=C(/C=C/c1ccco1)Nc1ccc(Oc2ccccc2)cc1` is 11.5%; for `Cc1ccc(CCn2c3c(c4ccccc42)CN(C)CC3)cn1` it is -27.5%.

As to `CCCCNC(=O)C1CCCN(S(=O)(=O)c2ccc(S(=O)(=O)NCC(C)C)cc2)C1` (configuration not stated), the inhibition was 46%. With `CNC(=O)NCCN1CCCC1=O`, the inhibition is 35.9%. Consider `Cc1ccc(Nc2nc(C)cc(C)c2C(N)=O)cc1`, for which the inhibition is 6.2%. `Cc1ccc(F)cc1NC(=O)c1ccc2c(c1)OCO2`: the inhibition is 5.7%. Take `O=C(CCC(=O)OCC(F)(F)C(F)F)NCc1ccccc1`: the inhibition was 4.8%. As for `COc1ccc2[nH]c3c(=O)n(Cc4ccco4)cnc3c2c1`, the inhibition is 26%. In the case of `CCN(CC(=O)NC(C)C)C(=O)CCNC(=O)c1ccc(Cl)cc1`, the inhibition is 6.3%. In the case of `N#CCCN1CCN(S(=O)(=O)c2ccc(S(=O)(=O)NC3CC3)cc2)CC1`, the inhibition is 9.6%. With `Cc1cc(C(=O)NCCCc2ccccc2)no1` the figure was 2.4%; with `CCOc1ccc2c(c1)cc(CN(C(=O)CC)C1CCCCC1)c1nnnn12`, 35.6%. The figure for `CCOC(=O)C(C)Sc1nc2ccccc2c(=O)n1CC1CCCCC1` (configuration not stated) is 78.8% (active); for `O=C(CSc1nnc(-c2ccccn2)n1-c1ccccc1)Nc1ccc2c(c1)OCO2` it is 2.8%; for `CC(=O)Nc1ccccc1OC(=O)N1CCOCC1` it is -0.1%.

As for `FC(F)Oc1ccccc1C1CC(c2ccc(Br)s2)Nc2ncnn21` (configuration not stated), the inhibition was 91.4% (active). The figure for `CC(C)C(=O)N1c2ccccc2NC2=C(C(=O)CCC2)C1c1ccc(N(C)C)cc1` (configuration not stated) is 16.8%. On to `CC(C)CNC(=O)CC(c1ccccc1)c1c(O)ccc2ccccc12` (configuration not stated), for which the inhibition is 71.2% (active). The figure for `O=C(CSc1nnc(-c2c[nH]c3ccccc23)o1)c1ccccc1` is 18.1%. As for `CCOC(=O)c1cc(-c2ccc(Cl)s2)nc2c1c(C)nn2C`, the inhibition is 32.3%. With `COc1ccccc1N1CCN(C(=O)CSc2nnc(-c3ccoc3C)o2)CC1`, the inhibition is 25.8%. With `CCCCCN1CC(O)=C(c2nc(-c3ccc(Cl)cc3)cs2)C1=N` the figure was 62.1% (active); with `COc1ccc(C(=O)NC(=S)NNC(=O)CCc2ccccc2)cc1`, 33.8%; with `Cc1cccc(-n2c(N)cc(=O)nc2SC(C)C(=O)NC2CCCCC2)c1` (configuration not stated), 27.7%.

For `CCn1c(SCC(=O)Nc2cccc(F)c2)nnc1-c1cc2cc(Br)ccc2o1`, the inhibition is 36%. For the molecule `O=C(c1cccc(F)c1)N1CCN(c2ccc([N+](=O)[O-])c(N3CCCCC3)c2)CC1`, the inhibition is 80.7% (active). Take `Cc1ccc2c(C(=O)CN3CCCC3)c(C)[nH]c2c1`: the inhibition was 49.7%. The figure for `CC1CCC2(CC1)NC(=O)N(CC(=O)c1cccn1C)C2=O` (configuration not stated) is -21.9%; for `CCCc1nc2ccccc2c(C(=O)OCc2nnc(-c3cc(OC)c(OC)c(OC)c3)o2)c1CC` it is 67.5% (active); for `Cc1cc(C=O)c(C)n1-c1ccc(NC2CCCCC2)c([N+](=O)[O-])c1` it is 15.9%. With `Cc1cccc(NC(=O)COc2ccc(Br)cc2C)n1` the figure was -11%. Turning to `CC(C)n1c(SCC(=O)Nc2ccccc2N2CCCCC2)nc2c1c(=O)n(C)c(=O)n2C`, the inhibition was 87.2% (active). With `COc1ccc(C(=O)NC(=S)Nc2ccccc2N2CCN(S(C)(=O)=O)CC2)cc1OC`, the inhibition is 54.8% (active). Take `N#Cc1nc(COc2ccc(Cl)cc2)oc1N1CCCC1`: the inhibition is 39.8%. The figure for `FC(F)(F)c1cc(-c2ccco2)nc(N2CCOCC2)n1` is -16.1%; for `Cc1cc(OCCOc2cccc3cccnc23)c(C)cc1Cl` it is -170%; for `Nn1c(SCC(=O)NC2CCCC2)nnc1-c1ccccc1F` it is 8.6%. `CSc1nc(C)cc(SC(C(C)=O)C(=O)Nc2ccccc2)n1` (configuration not stated): the inhibition is 65.3% (active). Turning to `CSc1nc2nc3c(c(=O)n2[nH]1)CCC3`, the inhibition was -13.2%. The figure for `COC(=O)c1[nH]c2ccc(Br)cc2c1NC(=O)Oc1ccccc1` is 4.5%; for `O=S(=O)(Nc1nccs1)c1ccc2c(c1)OCCO2` it is -23.3%. As for `O=C(CSC1=Nc2ccccc2C2=NC(c3ccccc3)C(=O)N12)NCC1CCCO1` (configuration not stated), the inhibition is 39.3%. With `CCCNS(=O)(=O)c1ccc(CCC(=O)NCc2cccnc2)cc1` the figure was 76.8% (active). Take `Cc1nnc(SCC(=O)Nn2cnnc2)s1`: the inhibition is 29.8%. On to `Cc1ccc(CNC(=O)C2CCCN(S(C)(=O)=O)C2)cc1` (configuration not stated), for which the inhibition was -3.4%.

As for `N#CC1=C(SCc2ccc(C#N)cc2)N=C(N)C(c2nc(-c3ccccc3)cs2)C12CCCCC2` (configuration not stated), the inhibition was 98.6% (active). The figure for `OC(C#CCN1CCOCC1)(c1ccccc1)C1CCCCC1` (configuration not stated) is 30%; for `COC(=O)C1C(=O)NCC1c1ccc(C)cc1` (configuration not stated) it is 17.3%. With `CCc1ccc(N2CC(C(=O)NC3=NCCS3)CC2=O)cc1` (configuration not stated) the figure was 27.4%. For `COC(=O)[C@@H](NC(=O)Nc1cc(Cl)ccc1C)C(C)C`, the inhibition was 10%. Take `O=C(Nc1ccccc1C(F)(F)F)c1cc(-c2ccc(O)cc2)on1`: the inhibition was -234%. Consider `CCOc1cc(S(=O)(=O)NC2CC(C)(C)NC(C)(C)C2)ccc1F`, for which the inhibition was -1.2%. The figure for `Cc1ccc(-n2nc3ccc(NC(=O)/C=C/c4ccco4)cc3n2)cc1C` is 34.5%; for `COc1ccccc1C(=O)Nc1nc2nc(-c3ccccc3)cc(=O)n2[nH]1` it is 42%; for `CN1CCN(c2ccc([N+](=O)[O-])c(Sc3nc4ccccc4[nH]3)c2)CC1` it is 52.2% (active).

As for `O=C(C1CCC1)N1CCc2cc(S(=O)(=O)NCc3cccnc3)ccc21`, the inhibition was 32.9%. `CCN(CC)P(=O)(/C(Cl)=C\Nc1c(C)n(C)n(-c2ccccc2)c1=O)N(CC)CC`: the inhibition was -8.4%.

Consider `COCCn1c(=S)[nH]c2cc(C(=O)NCCc3ccc(OC)c(OC)c3)ccc2c1=O`, for which the inhibition is 55.7% (active).

Consider `CCOC(=O)C1=C(CN2CCc3ccccc32)NC(=O)NC1c1ccc(Cl)cc1` (configuration not stated), for which the inhibition was 4.7%.

With `CCCCOC(=O)Cn1c(=O)n(CC(=O)OCCCC)c2cc(C)ccc21`, the inhibition was 60.8% (active). In the case of `Cc1nc2ccccc2c2oc(C(=O)NCCCN3CCC(C)CC3)cc12`, the inhibition was 7.6%. As for `CCC(C)(C)n1nnnc1CN1CCN(c2nc3ccc(C)cc3cc2C#N)CC1`, the inhibition was 8.7%. The figure for `Cc1ccc(C)c(N2CCN(C(=O)CCCCn3c(=O)[nH]c4ccccc4c3=O)CC2)c1` is 61.9% (active); for `Cc1ccc(/C=N/NC(=O)c2sccc2OCc2ccc(F)cc2)cc1` it is 17.4%; for `O=C(C1=C(O)C(=O)N(c2ncccn2)C1c1cccs1)c1ccco1` (configuration not stated) it is -13.2%. The figure for `N#Cc1c(N)n(CCOC(=O)c2ccc(Cl)cc2)c2nc3ccccc3nc12` is 14.9%; for `CCn1c(COc2ccccc2)nnc1SCC(=O)Nc1ccc2c(c1)OCCO2` it is 6.8%. The figure for `O=C1CC(Cc2ccccc2)C(=O)N1c1ccc(Cl)cn1` (configuration not stated) is 20.3%; for `CCOC(=O)c1nnn(CC(=O)Nc2cccc(F)c2)c1C(=O)OCC` it is 60.3% (active).

Take `CCCCCCCCOC1OC(CO)C(O)C(O)C1NC(C)=O` (configuration not stated): the inhibition was -2.6%. In the case of `CCOC(=O)CSc1nc2c(c(=O)n(Cc3ccccc3Cl)c(=O)n2C)n1C`, the inhibition was -7.5%. With `Cc1ccc(C2CC2C(=O)NN)cc1` (configuration not stated) the figure was 15.8%. In the case of `CS(=O)(=O)N(CC(=O)N1CCN(c2ccc(F)cc2)CC1)C1CCCCC1`, the inhibition is 21.6%.

On to `CCOC(=O)CSc1nnc(-c2cccc(Br)c2)o1`, for which the inhibition is -12.3%. `COc1ccc(C(=O)NC(=O)CSc2nnc(-c3ccco3)n2-c2ccccc2)cc1`: the inhibition is -13.3%. In the case of `CC(C)(C)N1CC(c2nc3ccccc3n2Cc2ccc(F)cc2)CC1=O` (configuration not stated), the inhibition is 22.8%. With `O=C(Nc1ccc2c(c1)CCC2)c1cccc(S(=O)(=O)N2CCN(c3ccc(F)cc3)CC2)c1`, the inhibition was 39.9%.

For `COC(=O)c1sccc1NC(=O)c1csc2c1CCCC2`, the inhibition was 13.7%. Regarding `Cc1ccccc1NC(=O)c1ccccc1`, the inhibition was 0.6%. `O=Cc1c(N2CCN(c3cccc(Cl)c3)CC2)nc2ccccn2c1=O`: the inhibition is 49.1%.
